Drawing on PubChem BioAssay (EPA / NIEHS), this text covers outcome and AC50 for 38 molecules.

“And” between values parts separate entries of the source, which are not always exact repeats. Equal values may be shown once. The source made the active and inactive calls. The calls were made as follows: active = hit-call score of the fitted dose curve at least 0.9, where 1 is the maximum; inactive = score below 0.9.

This assay can be described thus: ATG_GLI_CIS: Attagene CIS-FACTORIAL HepG2 Assay for human Zinc Finger Protein GLI1 (AID 2282945). The following applies: HepG2, Attagene cis-factorial reporter mRNA, GLI element; actives raise or lower the signal. The method in brief: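 Transiently transfected HepG2 cells report endogenous transcription factor activity via cis-element-driven reporter units. After 24 h compound exposure, reporter mRNA was measured by RT-PCR with capillary electrophoresis; bidirectional fitting against DMSO baseline.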
For the molecule `CC1=CC(=O)/C(=C(/C)O)C(=O)O1`, the call was inactive.

For the molecule `Cc1oc2c(NC(=O)c3c(Cl)cccc3Cl)cccc2c1C(C)(C)O`, the molecule was called inactive.

Regarding `CCCCCCCCCC(=O)O`, the call was inactive. Same read-out and setting: next, `COc1ccc2cc(S(=O)(=O)N[C@H](CC(=O)N[C@H](Cc3ccc(CN4[C@H](C)CCC[C@@H]4C)cc3)C(=O)N(C)C(C)C)c3ccc4c(c3)OCO4)ccc2c1`: “inactive”.

`c1ccc2n[nH]nc2c1`: the call was inactive. Still for that read-out and setting: the same measure for `CN1C(=O)CC[C@H]1c1cccnc1`: “inactive”. Same read-out and setting: next, `O=C(O)Cn1c(=O)n(Cc2ccc(Br)cc2F)c(=O)c2ccc(Cl)cc21`: “inactive”; `CCCCCCCCCCCCO`: “inactive”. Same read-out and setting: the same measure for `COc1cc(C(=O)NC2CCN(C)CC2)ccc1Nc1ncc2c(n1)N(C1CCCC1)CC(F)(F)C(=O)N2C`: “inactive”; for `O=C(OCCCCCCOC(=O)c1ccccc1)c1ccccc1`: “inactive”; for `CC(C)(C)c1csc(-c2cc3cc(OCc4ccccc4CC(=O)O)ccc3o2)n1`: “inactive”. As to `O=C=NCCCCCCN=C=O`, the molecule was classed as inactive. Same read-out and setting: next, `O=C1c2ccccc2C(=O)N1CCc1noc(-c2ccc(CN3CCCCCC3)s2)n1`: “inactive”; `CCCCCCCCCCCC[N+](C)(C)C`: “inactive”; `CC(=O)N1CCN(c2ccc(OC[C@H]3CO[C@](Cn4ccnc4)(c4ccc(Cl)cc4Cl)O3)cc2)CC1`: “inactive”. Take `NCc1cccc(C2CCN(C(=O)c3ccc(C#Cc4ccccc4F)o3)CC2)c1`: the molecule was classed as inactive. As for `O=C1O[C@H]([C@@H](O)CO)C(O)=C1O`, the call was inactive. For the molecule `Cc1occc1C(=O)Nc1ccc(C(=O)N2CCC(F)(F)/C(=C\C(=O)N3CCC(N4CCCCC4)CC3)c3ccccc32)cc1`, the outcome was inactive. With `CC(C)(C)c1cc(/C=C2\SC(N)=NC2=O)cc(C(C)(C)C)c1O`, the molecule was classed as inactive. The same measure, in the same setting: the same measure for `CCCC(=O)OCCC(C)C`: “inactive”; for `Cc1ncc(CO)c(CO)c1O`: “inactive”; for `CCN(CC)C(=O)c1cc(S(=O)(=O)Cc2ccccc2)c(N2CCC(c3ccccc3)CC2)cc1N(CC)CCN(C)C`: “inactive”. Still for that read-out and setting: next, `CCCCOC(=O)CC(CC(=O)OCCCC)(OC(C)=O)C(=O)OCCCC`: “inactive”; `Cc1ccc2oc(CN(Cc3ccccc3)C(=O)Nc3c(F)cc(F)cc3F)c(-c3ccc(Cl)cc3)c2c1`: “inactive”; `CCCCCCCCOC(=O)c1cc(O)c(O)c(O)c1`: “inactive”.

With `O=c1[nH]sc2ccccc12`, the result was inactive. Same read-out and setting: the same measure for `CCCCCCCCOc1ccc(C(=O)c2ccccc2)c(O)c1`: “inactive”; for `CN1C(=O)N(c2ccccc2Br)Cc2cnc(Nc3ccc4c(c3)OCC(CO)O4)nc21` (stereo not drawn): “inactive”. In the case of `Clc1ccccc1C(c1ccccc1)(c1ccccc1)n1ccnc1`, the result was inactive. Same read-out and setting: next, `CC(O)CC(C)(C)O` (stereo not drawn): “inactive”; `CCOC(=O)O[C@H](C)OC(=O)c1ccc2c(c1)cc(C(=O)NC1CCN(C(C)C)CC1)n2Cc1cc(-c2ccc(Cl)s2)on1`: “inactive”.

Consider `O=CCCCC=O`, for which the result was inactive.

On to `CC(C)(c1cc(Br)c(O)c(Br)c1)c1cc(Br)c(O)c(Br)c1`, for which the AC50 is 49.8 µM (active) and 50.8 µM (active).

Consider `Cc1cccc2ccccc12`, for which the molecule was classed as inactive. Still for that read-out and setting: the same measure for `CC(C)(O)c1ccc(CNC(=O)c2cccnc2Oc2ccc3nonc3c2)cc1`: “inactive”; for `CCO[Si](CCCNC(N)=O)(OCC)OCC`: “inactive”; for `C[C@]12CC[C@@H]3c4ccc(O)cc4CC[C@H]3[C@@H]1CCC2=O`: “inactive”. The same measure, in the same setting: the same measure for `COc1cccc([C@H](O)C2CCN(CCc3ccc(F)cc3)CC2)c1OC`: “inactive”.

One may read the AC50 as the concentration at which the activity in the assay is half-maximal.
